Experimental data as given in the supplement of paper PMC7765376.
Where a name gives a salt, the structure may show the parent alone. The full ranking holds about 1,500 compounds; the median of “Excess HSA synergy score (sum over dose matrix of excess over highest single agent)” is about 43, and the lowest 2% start at about -900. For the sample, the lowest values were picked, then their nearest neighbours and some compounds at random.

Test system: PEO-1
Test: Excess HSA synergy score (sum over dose matrix of excess over highest single agent) (score (summed % response)); higher = less synergy / more antagonism (negative = synergy)
Settings: 72 h, read-out: viability/apoptosis luminescence (CellTiter-Glo or Caspase3-Glo / not stated per table)
[1] = matrix design: 6x6, 5-fold dilutions (primary screen)
[2] = matrix design: 10x10, 9-step dilutions (confirmatory)

Row | SMILES | Excess HSA synergy score [1] | Excess HSA synergy score [2]
1 | Nc1ncnc2c1ncn2[C@@H]1O[C@H](CO)[C@@H](O)[C@H]1O [Adenosine] + CC[C@H](NC(=O)[C@H](C)NC)C(=O)N1C[C@@H](O)C[C@H]1Cc1c(-c2[nH]c3cc(F)ccc3c2C[C@@H]2C[C@H](O)CN2C(=O)[C@H](CC)NC(=O)[C@H](C)NC)[nH]c2cc(F)ccc12 [Birinapant] | 270 | –
2 | C[C@H]1[C@H](C)CC[C@]2(C(=O)O)CC[C@]3(C)C(=CC[C@@H]4[C@@]5(C)C[C@@H](O)[C@H](O)[C@@](C)(CO)[C@@H]5CC[C@]43C)[C@H]12 [Asiatic acid] + CC[C@H](NC(=O)[C@H](C)NC)C(=O)N1C[C@@H](O)C[C@H]1Cc1c(-c2[nH]c3cc(F)ccc3c2C[C@@H]2C[C@H](O)CN2C(=O)[C@H](CC)NC(=O)[C@H](C)NC)[nH]c2cc(F)ccc12 [Birinapant] | 84.9 | –
3 | CSc1cccc(Nc2ncc3cc(-c4c(Cl)cccc4Cl)c(=O)n(C)c3n2)c1 + CC[C@H](NC(=O)[C@H](C)NC)C(=O)N1C[C@@H](O)C[C@H]1Cc1c(-c2[nH]c3cc(F)ccc3c2C[C@@H]2C[C@H](O)CN2C(=O)[C@H](CC)NC(=O)[C@H](C)NC)[nH]c2cc(F)ccc12 [Birinapant] | -134 | –
4 | CCN(CC)CCOc1ccc(Nc2ncc3cc(-c4c(Cl)cccc4Cl)c(=O)n(C)c3n2)cc1 + CC[C@H](NC(=O)[C@H](C)NC)C(=O)N1C[C@@H](O)C[C@H]1Cc1c(-c2[nH]c3cc(F)ccc3c2C[C@@H]2C[C@H](O)CN2C(=O)[C@H](CC)NC(=O)[C@H](C)NC)[nH]c2cc(F)ccc12 [Birinapant] | -224 | -954
5 | CC(C)(O)CC[C@@H](O)[C@](C)(O)[C@H]1CC[C@@]2(O)C3=CC(=O)[C@@H]4C[C@@H](O)[C@@H](O)C[C@]4(C)[C@H]3CC[C@]12C [20-hydroxyecdysone] + CC[C@H](NC(=O)[C@H](C)NC)C(=O)N1C[C@@H](O)C[C@H]1Cc1c(-c2[nH]c3cc(F)ccc3c2C[C@@H]2C[C@H](O)CN2C(=O)[C@H](CC)NC(=O)[C@H](C)NC)[nH]c2cc(F)ccc12 [Birinapant] | 229 | –
6 | Nc1nc(F)nc2c1ncn2[C@@H]1O[C@H](CO)[C@@H](O)[C@H]1O [2-Fluoroadenosine] + CC[C@H](NC(=O)[C@H](C)NC)C(=O)N1C[C@@H](O)C[C@H]1Cc1c(-c2[nH]c3cc(F)ccc3c2C[C@@H]2C[C@H](O)CN2C(=O)[C@H](CC)NC(=O)[C@H](C)NC)[nH]c2cc(F)ccc12 [Birinapant] | 41.5 | –
7 | CCC(CC)CC1(C(=O)Nc2ccccc2SC(=O)C(C)C)CCCCC1 [Dalcetrapib] + CC[C@H](NC(=O)[C@H](C)NC)C(=O)N1C[C@@H](O)C[C@H]1Cc1c(-c2[nH]c3cc(F)ccc3c2C[C@@H]2C[C@H](O)CN2C(=O)[C@H](CC)NC(=O)[C@H](C)NC)[nH]c2cc(F)ccc12 [Birinapant] | 134 | –
8 | O=C(Nc1nnc(-c2ccco2)o1)c1cc(-c2ccccc2)nc2ccccc12 + CC[C@H](NC(=O)[C@H](C)NC)C(=O)N1C[C@@H](O)C[C@H]1Cc1c(-c2[nH]c3cc(F)ccc3c2C[C@@H]2C[C@H](O)CN2C(=O)[C@H](CC)NC(=O)[C@H](C)NC)[nH]c2cc(F)ccc12 [Birinapant] | 57.7 | –
9 | O[C@@H](CNC[C@H](O)[C@H]1CCc2cc(F)ccc2O1)[C@@H]1CCc2cc(F)ccc2O1 (racemic) [rac Nebivolol hydrochloride] + CC[C@H](NC(=O)[C@H](C)NC)C(=O)N1C[C@@H](O)C[C@H]1Cc1c(-c2[nH]c3cc(F)ccc3c2C[C@@H]2C[C@H](O)CN2C(=O)[C@H](CC)NC(=O)[C@H](C)NC)[nH]c2cc(F)ccc12 [Birinapant] | 50.2 | –
10 | CC(C)(C)c1[nH]cnc1/C=c1\[nH]c(=O)/c(=C/c2ccccc2)[nH]c1=O [Plinabulin] + CC[C@H](NC(=O)[C@H](C)NC)C(=O)N1C[C@@H](O)C[C@H]1Cc1c(-c2[nH]c3cc(F)ccc3c2C[C@@H]2C[C@H](O)CN2C(=O)[C@H](CC)NC(=O)[C@H](C)NC)[nH]c2cc(F)ccc12 [Birinapant] | -109 | –
11 | Nc1nc(Cl)nc2c1ncn2[C@H]1C[C@H](O)[C@@H](CO)O1 [Cladribine] + CC[C@H](NC(=O)[C@H](C)NC)C(=O)N1C[C@@H](O)C[C@H]1Cc1c(-c2[nH]c3cc(F)ccc3c2C[C@@H]2C[C@H](O)CN2C(=O)[C@H](CC)NC(=O)[C@H](C)NC)[nH]c2cc(F)ccc12 [Birinapant] | -229 | -1080
12 | C#Cc1cccc(Nc2ncnc3cc(OC)c(OCCCCCCC(=O)NO)cc23)c1 + CC[C@H](NC(=O)[C@H](C)NC)C(=O)N1C[C@@H](O)C[C@H]1Cc1c(-c2[nH]c3cc(F)ccc3c2C[C@@H]2C[C@H](O)CN2C(=O)[C@H](CC)NC(=O)[C@H](C)NC)[nH]c2cc(F)ccc12 [Birinapant] | -55.2 | –
13 | Nc1nc2[nH]cc(CCc3ccc(C(=O)N[C@@H](CCC(=O)O)C(=O)O)cc3)c2c(=O)[nH]1 [Pemetrexed disodium] + CC[C@H](NC(=O)[C@H](C)NC)C(=O)N1C[C@@H](O)C[C@H]1Cc1c(-c2[nH]c3cc(F)ccc3c2C[C@@H]2C[C@H](O)CN2C(=O)[C@H](CC)NC(=O)[C@H](C)NC)[nH]c2cc(F)ccc12 [Birinapant] | -173 | –
14 | CC1=C(CO)C(=O)O[C@@H]([C@@H](C)[C@H]2CC[C@H]3[C@@H]4C[C@H]5O[C@]56[C@@H](O)C=CC(=O)[C@]6(C)[C@H]4CC[C@]23C)C1 [Withaferin A] + CC[C@H](NC(=O)[C@H](C)NC)C(=O)N1C[C@@H](O)C[C@H]1Cc1c(-c2[nH]c3cc(F)ccc3c2C[C@@H]2C[C@H](O)CN2C(=O)[C@H](CC)NC(=O)[C@H](C)NC)[nH]c2cc(F)ccc12 [Birinapant] | -42.3 | –
15 | Nc1nc(=O)n([C@H]2C[C@H](O)[C@@H](CO)O2)cc1F + CC[C@H](NC(=O)[C@H](C)NC)C(=O)N1C[C@@H](O)C[C@H]1Cc1c(-c2[nH]c3cc(F)ccc3c2C[C@@H]2C[C@H](O)CN2C(=O)[C@H](CC)NC(=O)[C@H](C)NC)[nH]c2cc(F)ccc12 [Birinapant] | -352 | –
16 | Nc1nc(Cl)nc2c1ncn2[C@@H]1O[C@H](CO)[C@@H](O)[C@@H]1F [Clofarabine] + CC[C@H](NC(=O)[C@H](C)NC)C(=O)N1C[C@@H](O)C[C@H]1Cc1c(-c2[nH]c3cc(F)ccc3c2C[C@@H]2C[C@H](O)CN2C(=O)[C@H](CC)NC(=O)[C@H](C)NC)[nH]c2cc(F)ccc12 [Birinapant] | -118 | -898
17 | CCC(=O)NCC[C@@H]1CCc2ccc3c(c21)CCO3 [Ramelteon] + CC[C@H](NC(=O)[C@H](C)NC)C(=O)N1C[C@@H](O)C[C@H]1Cc1c(-c2[nH]c3cc(F)ccc3c2C[C@@H]2C[C@H](O)CN2C(=O)[C@H](CC)NC(=O)[C@H](C)NC)[nH]c2cc(F)ccc12 [Birinapant] | 10.8 | –
18 | Cc1cnc(Nc2ccc(OCCN3CCCC3)cc2)nc1Nc1cccc(S(=O)(=O)NC(C)(C)C)c1 + CC[C@H](NC(=O)[C@H](C)NC)C(=O)N1C[C@@H](O)C[C@H]1Cc1c(-c2[nH]c3cc(F)ccc3c2C[C@@H]2C[C@H](O)CN2C(=O)[C@H](CC)NC(=O)[C@H](C)NC)[nH]c2cc(F)ccc12 [Birinapant] | 70.3 | –
19 | COc1ccc2c(OCc3nnc4ccc(-c5ccccc5)nn34)ccnc2c1 + CC[C@H](NC(=O)[C@H](C)NC)C(=O)N1C[C@@H](O)C[C@H]1Cc1c(-c2[nH]c3cc(F)ccc3c2C[C@@H]2C[C@H](O)CN2C(=O)[C@H](CC)NC(=O)[C@H](C)NC)[nH]c2cc(F)ccc12 [Birinapant] | -55.6 | –
20 | N[C@@H](CSC(c1ccccc1)(c1ccccc1)c1ccccc1)C(=O)O [S-Trityl-L-cysteine] + CC[C@H](NC(=O)[C@H](C)NC)C(=O)N1C[C@@H](O)C[C@H]1Cc1c(-c2[nH]c3cc(F)ccc3c2C[C@@H]2C[C@H](O)CN2C(=O)[C@H](CC)NC(=O)[C@H](C)NC)[nH]c2cc(F)ccc12 [Birinapant] | -23.2 | –
21 | COc1ccnc2[nH]cc(C(=O)C(=O)N3CCN(C(=O)c4ccccc4)C[C@H]3C)c12 + CC[C@H](NC(=O)[C@H](C)NC)C(=O)N1C[C@@H](O)C[C@H]1Cc1c(-c2[nH]c3cc(F)ccc3c2C[C@@H]2C[C@H](O)CN2C(=O)[C@H](CC)NC(=O)[C@H](C)NC)[nH]c2cc(F)ccc12 [Birinapant] | 263 | –
22 | O=C(Nc1ccccc1Br)N[C@@H]1CCN(c2ccc(C(F)(F)F)cn2)C1 + CC[C@H](NC(=O)[C@H](C)NC)C(=O)N1C[C@@H](O)C[C@H]1Cc1c(-c2[nH]c3cc(F)ccc3c2C[C@@H]2C[C@H](O)CN2C(=O)[C@H](CC)NC(=O)[C@H](C)NC)[nH]c2cc(F)ccc12 [Birinapant] | -16.5 | –
23 | CCc1cnn2c(NCc3ccc[n+]([O-])c3)cc(N3CCCC[C@H]3CCO)nc12 + CC[C@H](NC(=O)[C@H](C)NC)C(=O)N1C[C@@H](O)C[C@H]1Cc1c(-c2[nH]c3cc(F)ccc3c2C[C@@H]2C[C@H](O)CN2C(=O)[C@H](CC)NC(=O)[C@H](C)NC)[nH]c2cc(F)ccc12 [Birinapant] | 5.95 | -374
24 | Nc1ncn([C@H]2C[C@H](O)[C@@H](CO)O2)c(=O)n1 [Decitabine] + CC[C@H](NC(=O)[C@H](C)NC)C(=O)N1C[C@@H](O)C[C@H]1Cc1c(-c2[nH]c3cc(F)ccc3c2C[C@@H]2C[C@H](O)CN2C(=O)[C@H](CC)NC(=O)[C@H](C)NC)[nH]c2cc(F)ccc12 [Birinapant] | -104 | –
25 | C[C@H](NC(=O)C(=O)Nc1ccccc1C(C)(C)C)C(=O)N[C@@H](CC(=O)O)C(=O)COc1c(F)c(F)cc(F)c1F [Emricasan] + CC[C@H](NC(=O)[C@H](C)NC)C(=O)N1C[C@@H](O)C[C@H]1Cc1c(-c2[nH]c3cc(F)ccc3c2C[C@@H]2C[C@H](O)CN2C(=O)[C@H](CC)NC(=O)[C@H](C)NC)[nH]c2cc(F)ccc12 [Birinapant] | – | -606
26 | NC(=O)c1c(OCc2c(F)cc(Br)cc2F)nsc1NC(=O)NCCCCN1CCCC1 + CC[C@H](NC(=O)[C@H](C)NC)C(=O)N1C[C@@H](O)C[C@H]1Cc1c(-c2[nH]c3cc(F)ccc3c2C[C@@H]2C[C@H](O)CN2C(=O)[C@H](CC)NC(=O)[C@H](C)NC)[nH]c2cc(F)ccc12 [Birinapant] | 11 | –
